Drawing on PubChem BioAssay AID588591 (National Center for Advancing Translational Sciences (NCATS), 2011), this text covers Potency for 100 molecules.

The whole screen tested about 390,000 compounds, of which about 4,700 (1.2%) were called active. Inconclusive results (about 4%) are left out. Calls come from the whole dose curve; as a rule, active = well fitted inhibition curve with a large enough effect; inconclusive = small, poorly fitted or top-dose-only effect, or another doubt; inactive = no such curve, though single readings can be large or run the other way. The list comes from a sample in which actives are over-represented; it also holds similar structures and randomly drawn compounds. A call without a number means that no potency is given here.
Potency is the fitted concentration of half-maximal effect.

Chain of DNA polymerase eta (Homo sapiens) (Q9Y253 whole entry, looked up): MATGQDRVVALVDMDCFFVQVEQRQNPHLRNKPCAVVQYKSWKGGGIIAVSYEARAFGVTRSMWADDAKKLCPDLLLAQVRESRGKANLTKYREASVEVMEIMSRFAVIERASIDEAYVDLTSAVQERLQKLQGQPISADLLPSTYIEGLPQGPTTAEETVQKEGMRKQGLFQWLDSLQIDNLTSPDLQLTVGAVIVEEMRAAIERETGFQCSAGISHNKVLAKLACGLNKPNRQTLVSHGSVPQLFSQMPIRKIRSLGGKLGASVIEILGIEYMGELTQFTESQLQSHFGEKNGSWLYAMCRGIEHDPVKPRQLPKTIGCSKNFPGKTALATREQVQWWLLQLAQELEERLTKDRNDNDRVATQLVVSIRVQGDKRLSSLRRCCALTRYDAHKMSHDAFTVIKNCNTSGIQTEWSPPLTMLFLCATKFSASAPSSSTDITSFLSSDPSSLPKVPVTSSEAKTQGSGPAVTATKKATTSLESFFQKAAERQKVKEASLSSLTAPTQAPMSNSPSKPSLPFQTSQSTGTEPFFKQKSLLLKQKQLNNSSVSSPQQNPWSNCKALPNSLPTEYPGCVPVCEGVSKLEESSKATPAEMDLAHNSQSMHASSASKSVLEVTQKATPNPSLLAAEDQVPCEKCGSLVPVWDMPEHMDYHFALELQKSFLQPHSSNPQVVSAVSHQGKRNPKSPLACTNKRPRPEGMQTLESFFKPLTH

The assay deals with DNA polymerase eta (Homo sapiens) (UniProt Q9Y253). Kind of assay: qHTS for Inhibitors of Polymerase Eta. As to conditions: recombinant Pol eta, fluorescent DNA replication assay; series mostly up to 114 µM. In short, it runs like this:
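Pol eta at 10 nM preincubated with compounds 15 min at room temperature; reaction started with fluorescent substrate (50 nM final) and read kinetically at 0 and 10 min.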
(In general: Quantitative high-throughput screening tests each substance at several concentrations.)
Regarding `CCOc1ccc(NC(=O)c2cn(C3CCCCC3)c(=O)c3c2c2ccccc2n3C)cc1`, the Potency result is “inactive”. With `CCCC(=O)N1CCN(c2nc3c(OC)ccc(C)c3s2)CC1` the entry was “inactive”; with `CC(Oc1ccccc1)C(=O)Nc1oc(-c2ccco2)c(-c2ccco2)c1C#N` (stereo not given), 20 µM (active); with `Cc1ccc(CN(C(=O)c2ccccc2[N+](=O)[O-])c2ccccn2)cc1`, “inactive”.

In the case of `COc1cc(CNCCSc2nnnn2C)ccc1OCc1ccc(Cl)cc1Cl`, the Potency entry is “inactive”. For `Cn1c(N)c(C(=O)COC(=O)c2ccccc2NCc2ccco2)c(=O)n(C)c1=O` the value was “inactive”. Take `CC(=O)c1c(C)[nH]c(C(=O)COc2ccc3c(C)cc(=O)oc3c2)c1C`: the Potency entry was “inactive”.

Turning to `Cc1cccc(NC(=O)c2ccc(F)c(S(=O)(=O)N(C)C3CCCCC3)c2)c1`, the Potency result was “inactive”. For `COc1ccc(Nc2ncc(C(=O)Nc3cc(C)ccc3OC)c3ccccc23)cc1` the value was “inactive”. With `CCOC(=O)Cn1c(=O)n(-c2ccccc2OC)c2nc(-c3cccc(F)c3)nc(C(N)=O)c21` the entry was “inactive”. With `O=[N+]([O-])c1ccc(C=Nc2ccc(Cl)cc2Cl)s1` the figure was 89.1 µM (active); with `COc1ccc(OC)c(CCNC(=O)CCCn2c(=O)c3cccn3c3cccnc32)c1`, “inactive”; with `COc1ccccc1CNC(=O)c1ccccc1NC(=O)c1nsc2ccccc12`, “inactive”.

On to `COc1ccc(C)cc1NC(=O)CN1c2cccc3cccc(c23)S1(=O)=O`, for which the Potency result was “inactive”.

For the molecule `CC(=O)Nc1ccc(S(=O)(=O)Nc2ccc(-c3ccc4nnc(C)n4n3)cc2)cc1`, the Potency result was “inactive”. For `CCn1c2ccccc2c2nnc(N3CCN(c4cc(C)ccc4C)CC3)nc21` the value was “inactive”; for `COc1ccc(NC(=O)CCCc2nnc3n(CCC(C)C)c(=O)c4sccc4n23)c(OC)c1`, “inactive”. With `COc1cc2nc(SCc3ccc(F)cc3)n3nc(CCn4c(C)nc5ccccc54)nc3c2cc1OC` the entry was “inactive”; with `COc1ccc(Br)cc1CNC(=O)c1cc(=O)[nH]c2ccc(S(=O)(=O)N3CCCC3)cc12`, “inactive”.

`CC(N)=NCc1cccc(CN)c1`: the Potency result was “inactive”. With `O=C(c1cccs1)c1cn(CCOc2ccc(Cl)cc2)c2ccccc12` the entry was “inactive”. With `Cc1cc(C(=O)COc2ccccc2[N+](=O)[O-])c(C)n1-c1cccc(S(=O)(=O)N2CCOCC2)c1` the entry was “inactive”.

For `CCSc1nnc(NC(=O)c2cc(=O)c3cc(C)c(C)cc3o2)s1`, the Potency entry was “inactive”. Consider `COCCCn1c(Cc2csc(Nc3cccc(Cl)c3)n2)nnc1SCC(=O)OC1CCCCC1`, for which the Potency was 7.94 µM (active). Take `CCOC(=O)c1ccc(N2C(=O)c3n[nH]c(-c4ccco4)c3C2c2ccc(O)cc2)cc1` (stereo not given): the Potency entry is “inactive”.

On to `C#CCOCCOCCOCCNc1nc(N2CCN(C(=O)C([C@@H](C)CC)n3cc(C(N)COC(=O)C(F)(F)F)nn3)CC2)nc(N2CCN(C(=O)[C@H](Cc3ccc(O)cc3)n3cc(C(N)[C@H](C)CC)nn3)CC2)n1` (stereo not given in full), for which the Potency entry was “inactive”. As to `O=c1cc(-c2ccccc2)[nH]c2nc(Cl)ccc12`, the Potency entry is “inactive”. In the case of `C=CCC(CC=C)(C(N)=O)c1ccccc1`, the Potency entry was “inactive”. For `CCOC(=O)c1cc2c(=O)n3ccccc3nc2n(CCCOC)c1=NC(=O)C(C)(C)Oc1ccc(Cl)cc1`, the Potency entry was “inactive”. For `C=CCn1c(=S)[nH]c2scc(-c3ccco3)c2c1=O` the value was 17.8 µM (active). With `CCOC(=O)c1c(S(=O)(=O)N2CCCC(C(=O)NCc3cccc(C)c3)C2)c(C)n(C)c1C` (stereo not given) the entry was “inactive”; with `Cc1ccccc1NC(=O)c1ccc(COc2ccc3c(C)cc(=O)oc3c2)cc1`, “inactive”.

For the molecule `Cc1cc(=O)n2[nH]c(-c3sccc3-n3c(C)ccc3C)cc2n1`, the Potency was 22.4 µM (active).

`CCCCCCc1cc2cc(-c3nnc(-c4ccccc4)o3)c(=O)oc2cc1O`: the Potency was 39.8 µM (active). As for `CCCCc1nn2c(=O)cc(COC(=O)c3ccccc3NC(=O)C(C)(C)C)nc2s1`, the Potency result is “inactive”. For `Cc1ccc(-c2cn3c(n2)sc2cc(C(=O)NCc4cccs4)ccc23)c(C)c1` the value was “inactive”; for `Cc1ccccc1CSc1nc(-c2ccccc2)nc2c1Cc1c(CO)cnc(C)c1O2`, “inactive”; for `Cc1ccc(NC(=O)c2ccc3[nH]c(C)cc(=O)c3c2)c(C)c1`, “inactive”.

As for `COC(=O)c1ccc(C(NC(=O)OCc2ccccc2)/C(C)=C/[C@@H](C)C(=O)NCc2ccc(OC)c(OC)c2)cc1` (stereo not given in full), the Potency entry is “inactive”. `CCN(CC)c1nn2c(=O)c(C(=O)NCCc3ccccc3)cnc2s1`: the Potency result is “inactive”. For `CN1CCN(Cc2nc3cc(NC(=O)COc4ccc([N+](=O)[O-])cc4)ccc3n2C)CC1` the value was “inactive”; for `Oc1ccc(-c2nc3ccc(Cl)cn3c2Nc2ccc3c(c2)OCO3)cc1`, “inactive”. With `CC(C)NC(=O)/C(C#N)=C\c1ccc(N(C)C)c(Br)c1` the entry was “inactive”.

Consider `O=C(c1ccc(NS(=O)(=O)c2ccc3[nH]c(=O)[nH]c3c2)cc1)N1CCCCC1`, for which the Potency entry is “inactive”.

`CCOCCc1c(O)nc(SCC(=O)NCc2ccco2)[nH]c1=O`: the Potency is 15.8 µM (active). `COCCSc1nnc(NC(=O)c2cc(OC)c(OC)cc2[N+](=O)[O-])s1`: the Potency result is “inactive”.

For the molecule `COc1cc(-c2noc(-c3ccc(N4CCCC4)c([N+](=O)[O-])c3)n2)cc(OC)c1OC`, the Potency result is “inactive”. Consider `Cc1cc(/C=C2\SC(=O)N(C)C2=O)c(C)n1-c1cccc(C(=O)O)c1`, for which the Potency is 22.4 µM (active).

As to `COC(=O)c1sccc1S(=O)(=O)N(CC(=O)Nc1ccc(C)c(F)c1)c1ccc(C)c(C)c1`, the Potency result was “inactive”. With `CC1CCN(S(=O)(=O)c2ccc(S(=O)(=O)NCc3ccco3)cc2)CC1` the entry was “inactive”; with `O=S(=O)(NCCc1nnc2ccc(SCc3ccc(Cl)cc3Cl)nn12)c1ccccc1`, “inactive”; with `CC(=O)c1ccc(NS(=O)(=O)c2ccc(-c3cc(C)no3)s2)cc1`, “inactive”. With `NS(=O)(=O)c1ccc2nc(NC(=O)CS(=O)(=O)c3ccc(F)cc3)sc2c1` the figure was 79.4 µM (active). With `Cc1ccccc1C(=O)Nc1nnc(S(=O)(=O)N(C)c2ccc(Cl)cc2)s1` the entry was “inactive”; with `COC(=O)c1ccccc1NC(=O)c1cc(-c2ccccc2O)no1`, “inactive”; with `CCCN(C(=O)Cn1ncc2c([nH]c3ccc(C)cc32)c1=O)c1ccccc1C`, “inactive”. As to `CN(c1ccccc1)S(=O)(=O)c1ccc(Cl)c(C(=O)OCC(=O)NCc2ccco2)c1`, the Potency is 31.6 µM (active).

For the molecule `CCOc1cc(C2C(C(=O)OC)=C(C)NC3=C2C(=O)c2ccccc23)ccc1O` (stereo not given), the Potency entry is “inactive”. For `Cc1c(C)n2c(SCC(=O)N3CCCC3)nnc2[nH]c1=O` the value was “inactive”; for `Cc1ccc(Cc2cncc(O)c2)cc1S(=O)(=O)O`, 25.1 µM (active); for `Cc1ccccc1-c1nc2scc(CCNC(=O)C(=O)Nc3ccc(F)cc3F)n2n1`, “inactive”. With `O=C(O)C(c1ccccc1)N1C(=O)/C(=C\c2ccc(-c3cccc(Cl)c3)o2)SC1=S` (stereo not given) the figure was 44.7 µM (active); with `CCN(CC)S(=O)(=O)c1cc(C(=O)Nc2ccccn2)ccc1C`, “inactive”. With `COc1ccc(CCNC(=O)c2cn(C)c3ccc(S(=O)(=O)N(C)C4CCCCC4)cc3c2=O)cc1OC` the entry was “inactive”. On to `CCOC(=O)Cc1csc(NC(=O)CN(C)S(=O)(=O)c2ccc3c(c2)CCC(=O)N3)n1`, for which the Potency entry was “inactive”. For the molecule `Cc1sc(C2C(C#N)=C(N)N(c3cccc(Cl)c3)C3=C2C(=O)CCC3)cc1CN1CCOCC1` (stereo not given), the Potency result is “inactive”. With `CC(=O)N1CCc2cc(S(=O)(=O)NC(Cc3ccccc3)C(=O)NCc3ccc(C)cc3)ccc21` (stereo not given), the Potency entry is “inactive”. For `Cc1ccccc1NC(=O)CN1C(=O)N/C(=C\c2cccn2-c2cccc(C(=O)O)c2)C1=O`, the Potency is 3.16 µM (active). For `Cc1ccc2nc(-c3ccc(O)cc3)c(Nc3ccc4c(c3)OCO4)n2c1` the value was “inactive”; for `N=C1C(c2nc3ccccc3[nH]2)=C(O)CN1NC(=O)c1c[nH]c2ccccc12`, “inactive”. As to `COc1ccc(NC(=O)CCNS(=O)(=O)c2ccc3c(c2)CCCC(=O)N3)cc1Cl`, the Potency result was “inactive”. For `O=C(c1cc2c(s1)CCC2)N1CCN(c2ccccc2)CC1` the value was 10 µM (active); for `CC1CCN(C(=O)COC(=O)CCC(=O)c2cccs2)CC1`, “inactive”; for `CC(NC(=O)COC(=O)c1ccc(Cl)cc1O)c1ccc(F)cc1` (stereo not given), “inactive”. Take `COc1ccccc1NC(=O)Cn1cnc2ccc(S(=O)(=O)N3CCC(C)CC3)cc2c1=O`: the Potency result was “inactive”. For `CCOc1ccc(S(=O)(=O)N(CC(=O)NCCSCc2ccc(C)cc2)c2ccccc2)cc1` the value was “inactive”; for `Cc1ccccc1CS(=O)(=O)CC1Nc2ccc(C(=O)NCc3ccc(Cl)cc3)cc2NC1=O` (stereo not given), “inactive”; for `CCN1C(=O)c2ccccc2Sc2ccc(NC(=O)Cc3ccc(OC)cc3)cc21`, “inactive”. Regarding `Cn1c(=O)c2c(SCC(=O)N3CCc4ccccc43)nc(-c3ccc(Cl)cc3)nc2n(C)c1=O`, the Potency result is “inactive”. For `CCOc1ccc(N(C)S(=O)(=O)c2cc(-c3cnc(C)o3)ccc2OC)cc1`, the Potency result is “inactive”. Take `CCOC(=O)C1CCCN(C(=O)c2ccc(CS(=O)(=O)c3ccc(Br)cc3)o2)C1` (stereo not given): the Potency entry is “inactive”. Consider `Cc1ccc(SCC(=O)NC(=O)NCc2ccco2)c(C)c1`, for which the Potency is 14.1 µM (active). With `CN1CCN(C(=O)c2cnn(-c3ccccc3)c2NC(=O)c2ccc([N+](=O)[O-])cc2)CC1` the entry was “inactive”; with `O=C(CSc1nnc(-c2ccncc2)n1-c1ccccc1)Nc1ccc(Cl)c(Cl)c1`, “inactive”. For `O=C(NCCc1ccccc1)c1cnc2sc(N3CCCC3)nn2c1=O` the value was “inactive”; for `CCOC(=O)c1c(C)[nH]c(CCC(=O)NCCCN2CCN(c3cc(C)ccc3C)CC2)c1C`, “inactive”. For `O=C(O)c1ccc2c(c1)C(=O)N(c1ccc(/C=C/C(=O)c3ccccc3)cc1)C2=O` the value was 22.4 µM (active); for `COc1ccc(OC)c2sc(N3CCN(C(=O)C4COc5ccccc5O4)CC3)nc12` (stereo not given), “inactive”; for `CC(C)c1ccc(NS(=O)(=O)c2ccc3[nH]cc(C(=O)NC4CCCC4)c(=O)c3c2)cc1`, 31.6 µM (active).

Turning to `COc1ccccc1NC(=O)COC(=O)Cc1ccc(S(=O)(=O)N2CCCCC2)s1`, the Potency entry was “inactive”. For `COc1ccccc1N1CC(C(=O)Nc2nnc(SCC(=O)NCC3CCCO3)s2)CC1=O` (stereo not given), the Potency result is “inactive”. For `Cc1cccc(NC(=O)CSc2nc(-c3ccco3)cc(C(F)(F)F)n2)c1C` the value was “inactive”. With `COc1cc(NS(=O)(=O)c2ccc(NC(=S)NC(=O)c3ccccc3)cc2)nc(OC)n1` the entry was “inactive”; with `Cc1cc(C)cc(Oc2c(C(F)(F)F)oc3cc(OCC(=O)O)ccc3c2=O)c1`, 35.5 µM (active); with `CCOc1ccc(NC(=O)c2ncoc2-c2ccco2)cc1`, “inactive”. Consider `CCOc1ccc(-c2cc3nc(C4CCN(C(=O)OC(C)(C)C)CC4)c(C(=O)Nc4cccc(CC)c4)cn3n2)cc1`, for which the Potency entry is “inactive”.

For the molecule `CCOC(=O)c1sc(NC(=O)CSc2nc(O)c(Cc3ccccc3)c(=O)[nH]2)nc1C`, the Potency entry is “inactive”. For `O=C(c1ccc(O)cc1)c1ccc(C(=O)O)c(C(=O)O)c1` the value was 39.8 µM (active); for `CN1CCN(C(=O)Cn2c(C(F)(F)F)nc3ccccc32)CC1`, “inactive”.

Regarding `COc1ccccc1NC(=O)CSC1=Nc2ccccc2C2=NC(CC(=O)NCc3cccs3)C(=O)N12` (stereo not given), the Potency entry is “inactive”.
